# Screening data: PubChem, National Center for Advancing Translational Sciences (NCATS)
# This is a sample that favours compounds with a hit; in the whole collection about 2.4% have one here.
# Pol eta inh – qHTS for Inhibitors of Polymerase Eta | DNA polymerase eta (Homo sapiens), Q9Y253 | recombinant Pol eta, fluorescent DNA replication assay | Potency, µM (top dose mostly 114 µM), for inactives: at the top dose activity change, negative = inhibition, hits mostly inhibitors | 390,000 tested, 1.2% active | AID 588591, 2011; note: % is set by controls: 0 for no effect and ±100 for the full control effect
#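 Pol eta at 10 nM preincubated with compounds 15 min at room temperature; reaction started with fluorescent substrate (50 nM final) and read kinetically at 0 and 10 min.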
# POLK inh – qHTS for Inhibitors of Polymerase Kappa | DNA polymerase kappa (Homo sapiens), Q9UBT6 | purified Pol kappa, fluorescent DNA synthesis assay, 10 min | Potency, µM (top dose mostly 107 µM), without a hit: at the top dose activity, negative = inhibition, actives largely listed as inhibitors | 400,000 tested, 0.53% active; note: % is set by controls: 0 for no effect and ±100 for the full control effect
#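 Inhibition of 10 nM Pol kappa is measured by a fluorescent read-out at 0 and 10 min following addition of 50 nM substrate (final), with a 15-min room-temperature compound preincubation.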
# POLI inh – qHTS for Inhibitors of Polymerase Iota. AID 588590, 2011. Potency, µM (titrated, usually from 115 µM), without a hit: at the highest dose activity, negative = inhibition, actives largely listed as inhibitors. 390,000 tested, 1% active. Pol iota fluorescent replication assay, 10 min
#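 Pol iota at 10 nM preincubated 15 min with compounds at room temperature; reaction started with fluorescent substrate, 50 nM final. Fluorescence read kinetically at 0 and 10 min; buffer-only wells as negative control.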
# FEN1 inhibitor – qHTS Assay for the Inhibitors of Human Flap endonuclease 1 (FEN1); Potency, µM (doses to about 114 µM), inactives show at the highest dose activity change, negative = inhibition, usual class: inhibitors; P39748; AID 588795, 2011; Recombinant FEN1 flap cleavage, fluorescence, 15 min; 390,000 tested, 0.35% active; note: % is set by controls: 0 for no effect and ±100 for the full control effect; nearly all actives have a fitted effect of over 65% in size
# Target sequence (P39748 whole entry, looked up): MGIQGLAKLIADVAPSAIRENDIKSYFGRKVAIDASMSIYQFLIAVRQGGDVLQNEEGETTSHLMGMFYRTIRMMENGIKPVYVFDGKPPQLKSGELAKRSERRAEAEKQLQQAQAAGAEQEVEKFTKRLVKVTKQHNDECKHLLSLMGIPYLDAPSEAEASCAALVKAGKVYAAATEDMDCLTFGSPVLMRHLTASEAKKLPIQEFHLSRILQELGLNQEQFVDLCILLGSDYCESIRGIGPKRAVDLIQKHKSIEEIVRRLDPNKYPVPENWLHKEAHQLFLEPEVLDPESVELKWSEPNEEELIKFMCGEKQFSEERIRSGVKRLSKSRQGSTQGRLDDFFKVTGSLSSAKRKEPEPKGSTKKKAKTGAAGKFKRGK
#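 Steps: FEN1 (10 nM) dispensed; compound added by pin tool; 15 min at room temperature; substrate added to 50 nM final; reads at 0 min and 15 min; data normalized and fitted (four-parameter Hill).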
# WRN helicase inh – qHTS for Inhibitors of WRN Helicase; Bifunctional 3'-5' exonuclease/ATP-dependent helicase WRN (Homo sapiens), Q14191; WRN helicase unwinding, fluorescent forked duplex, kinetic; Potency, µM (doses to about 114 µM), for inactives: at the top dose activity change, negative = inhibition, most hits filed as inhibitors; 360,000 tested, 0.46% active; note: % is set by controls: 0 for no effect and ±100 for the full control effect; nearly all actives have a fitted effect of over 55% in size
#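 Primary qHTS, 1536-well format. 20 nM WRN + compound, 15 min RT; start with 100 nM forked fluorophore/quencher duplex, 2 mM ATP (final); kinetic read ex 525/em 598 nm.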
# Pol beta inh – qHTS Assay for Inhibitors of DNA Polymerase Beta; Pol beta primer extension/strand displacement, fluorescence kinetic; 340,000 tested, 1.3% active; Potency, µM (highest dose often 114 µM), for inactives: top-dose activity change, negative = inhibition, hits mostly inhibitors; note: % is set by controls: 0 for no effect and ±100 for the full control effect
#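 Reaction started by 50 nM substrate onto compound-treated Pol beta (10 nM, 15 min preincubation, room temperature); plates read at 0 min and 10 min. Normalized concentration-effect data fitted by four-parameter Hill equation.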
# The depositor's hits bear a star; u = inconclusive; x = not tested or not shown; [ ] = dose if it differs, or a comment. Calls come from the whole dose curve; as a rule, active = well fitted curve in the direction sought with a large enough effect; inconclusive = small, poorly fitted or top-dose-only effect, or another doubt; inactive = no such curve, though single readings can be large; an effect the other way counts as inactive or inconclusive. Potency is the fitted concentration of half-maximal effect.
SMILES,Pol eta inh,POLK inh,POLI inh,FEN1 inhibitor,WRN helicase inh,Pol beta inh
COc1ccc(NC(=O)CN2C(=O)CSc3ccc(S(=O)(=O)N(C)C)cc32)cc1Cl,-9.5%,12.5%,-0.7%,-18.1%,x,6.7%
Cc1ccc(N=Nc2ccc(N)cc2C)c(S(N)(=O)=O)c1,u,0.3%,94.4%,-3.8%,-5.7%,u
COC(=O)C1=C(C)N(CCc2ccccc2)C(=O)/C1=C\c1ccco1,-16.9%,-13.4%,-1.2%,-7.8%,-4.1%,-15.2%
O=C(Cc1cccc2ccccc12)N/N=C/c1ccc(OC(=O)/C=C/c2ccco2)cc1,u,u,u,-10.5%,-5.0%[57.1 µM],10µM*
Cc1ccc(-n2nc3cc(C)c(NC(=O)COc4ccccc4)cc3n2)cc1,-5.8%,-2.0%[60.1 µM],21.3%,-0.7%,x,-0.8%
O=C(N/N=C/c1ccc([N+](=O)[O-])cc1)c1cccs1,u,u,70.8µM*,-1.3%,6.0%[11.6 µM],31.6µM*
C=C(CN(C)C)C(=O)c1cc(OC)c(OC)cc1OC,-7.3%,-7.8%,-3.4%,3.3%,u,x
CN1CC(=O)N(CC(=O)Nc2ccc(OC(F)(F)F)cc2)c2ccccc2C1=O,-18.0%,-2.4%[60.1 µM],18.2%,-3.3%,x,7.1%
Cc1ccc(Cl)cc1NC(=O)C1CCCN(S(=O)(=O)c2c(C)noc2/C=C/N(C)C)C1 (centres undefined),-16.5%,-27.6%,u,-19.0%,x,7.0%
CCCCC1CCC(C(=O)N2CC(=O)Nc3ccc(F)cc3C2c2ccc(F)cc2)CC1 (centres undefined),u,-14.3%,u,-6.8%,x,u
Cc1sc2nc(CN3CCCCC3)nc(Nc3ccc4c(c3)OCCO4)c2c1C,-10.1%,-8.1%,54.0%,-1.7%,1.8%,79.4µM*
O=c1cc(-c2ccc(O)cc2)oc2c(C3OCC(O)C(O)C3O)c(O)c(C3OC(CO)C(O)C(O)C3O)c(O)c12 (centres undefined),7.94µM*,50.1µM*,u,u,-1.6%,17.8µM*
CCn1c(C)cc(/C=C2/NC(=O)N(CC(=O)Nc3cccc(C)c3)C2=O)c1C,10.2%,-24.6%,-0.5%,-15.3%,-1.9%,-1.8%
O=C(Nc1ccc(Cl)cc1)c1ccc(-n2cnnc2)cc1,-9.7%,-4.8%[60.1 µM],6.1%,-4.5%,x,4.3%
Cn1c(SCC(=O)c2cc(Cl)c(Cl)s2)nnc1-c1ccco1,u,31.6µM*,15.8µM*,-21.0%,u,20µM*
C=C(CN(C)C)C(=O)c1ccc(C)cc1C,-10.4%,-5.4%,u,-9.6%,17.8µM*,x
CCOc1ccc(NC(=O)C2CCN(c3nc4ccccc4[nH]3)CC2)cc1,-16.1%,-3.8%[60.1 µM],-1.5%,2.1%,x,12.5%
COc1ccc(OC)c(NC(=O)c2nnn(CC(=O)Nc3ccc4c(c3)OCO4)c2N)c1,15.8µM*,-2.8%,63.7%,-13.3%,-19.8%,u
CC1CCN(C(=O)COC(=O)/C=C/c2ccc(Br)o2)CC1,-12.4%,u,17.8µM*,-8.7%,-7.5%[11.6 µM],x
Nc1ccc(O)cc1,x,89.1µM*,7.08µM*,u,x,x
C#CCOCCOCCOCCNc1nc(N2CCN(C(=O)CCCCCCCCCCNC(=O)Cn3cc(CCCCCN)nn3)CC2)nc(N2CCN(C(=O)CCCCCCCCCCNC(=O)Cn3cc(CCCCCN)nn3)CC2)n1,-17.9%,-13.7%,u,89.1µM*,79.4µM*,x
O=C(O)/C=C1\NC(=O)c2ccccc21,4.0%,-10.0%,-4.1%,-5.9%,2.0%,13.4%
COc1cccc(CNC(=O)COC(=O)c2c(C)nn(-c3ccccc3)c2Cl)c1,12.6µM*,-31.8%,u,-19.9%,-27.3%,x
Cc1cc(C)c([N+](=O)[O-])cc1-c1ccc(/C=N/c2c(-c3ccco3)nc3ccccn23)o1,-4.6%,u,u,u,u,50.1µM*
